# Assay results taken from PubChem BioAssay.
# For some of these results: Entries with a potency or affinity are not part of this list. Active and inactive are the calls of the source.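 Rule for the calls, unless noted: active = fluorescence ratio normalized to control raised more than 50% in primary screen plus both repeat runs; inactive = the rest.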
# Columns and labels:
# [1] = tested on: TRPC4 beta (transient receptor potential cation channel C4), mouse; test: TRPC4 cation channel opening, retest – cell-based, Fluo4 calcium, HEK293 TRPC4beta/mu-opioid, duplicates, 10 µM, confirmation (AID 2426); settings: Fluo4 calcium fluorescence, at 10 µM; hits give high values
# [2] = tested on: transient receptor potential cation channel C4 beta (TRPC4), mouse; test: TRPC4 cation channel opening, second retest – cell-based, second round, Fluo4, HEK293 TRPC4beta/mu-opioid, 1 µM, confirmation (AID 2461;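 active = primary screen active and over 50% activation in each of two duplicate runs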); settings: Fluo4 calcium fluorescence, at 1 µM; hits give high values
# [3] = tested on: TRPC4 (transient receptor potential cation channel C4 beta), mouse; test: potentiation of DAMGO EC20 TRPC4 response – cell-based, second round, Fluo-4, HEK293 TRPC4beta/mu-opioid, 1 µM, confirmation (AID 2554;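 active = primary screen hit whose fluorescence ratio, in both repeats, exceeds the weak agonist control mean by 3 SD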); settings: DAMGO EC20, Fluo-4 calcium flux, at 1 µM; hits give high values
# [4] = tested on: TRPC4 beta (transient receptor potential cation channel C4), mouse; test: potentiation of DAMGO EC20 TRPC4 response – cell-based, Fluo-4, HEK293 TRPC4beta/mu-opioid, confirmation (AID 2555;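 active = primary screen hit whose calcium fluorescence ratio, in both repeats, exceeds the weak agonist control mean by 3 SD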); settings: DAMGO EC20, Fluo-4 calcium flux, at 10 µM; hits give high values
# [5] = target: Short transient receptor potential channel 4 (Mus musculus) (UniProt Q9QUQ5); test: blockers of DAMGO-evoked TRPC4 calcium flux – cell-based, Fluo4, HEK293 TRPC4beta/mu-opioid, confirmation (AID 2636;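 active = calcium signal cut by more than 3 SD below the full-agonist control yet still positive, in both repeats and the earlier primary screen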); settings: at 10 µM; hits give high values
# Sequence of Short transient receptor potential channel 4 (Mus musculus) (Q9QUQ5 whole entry, looked up): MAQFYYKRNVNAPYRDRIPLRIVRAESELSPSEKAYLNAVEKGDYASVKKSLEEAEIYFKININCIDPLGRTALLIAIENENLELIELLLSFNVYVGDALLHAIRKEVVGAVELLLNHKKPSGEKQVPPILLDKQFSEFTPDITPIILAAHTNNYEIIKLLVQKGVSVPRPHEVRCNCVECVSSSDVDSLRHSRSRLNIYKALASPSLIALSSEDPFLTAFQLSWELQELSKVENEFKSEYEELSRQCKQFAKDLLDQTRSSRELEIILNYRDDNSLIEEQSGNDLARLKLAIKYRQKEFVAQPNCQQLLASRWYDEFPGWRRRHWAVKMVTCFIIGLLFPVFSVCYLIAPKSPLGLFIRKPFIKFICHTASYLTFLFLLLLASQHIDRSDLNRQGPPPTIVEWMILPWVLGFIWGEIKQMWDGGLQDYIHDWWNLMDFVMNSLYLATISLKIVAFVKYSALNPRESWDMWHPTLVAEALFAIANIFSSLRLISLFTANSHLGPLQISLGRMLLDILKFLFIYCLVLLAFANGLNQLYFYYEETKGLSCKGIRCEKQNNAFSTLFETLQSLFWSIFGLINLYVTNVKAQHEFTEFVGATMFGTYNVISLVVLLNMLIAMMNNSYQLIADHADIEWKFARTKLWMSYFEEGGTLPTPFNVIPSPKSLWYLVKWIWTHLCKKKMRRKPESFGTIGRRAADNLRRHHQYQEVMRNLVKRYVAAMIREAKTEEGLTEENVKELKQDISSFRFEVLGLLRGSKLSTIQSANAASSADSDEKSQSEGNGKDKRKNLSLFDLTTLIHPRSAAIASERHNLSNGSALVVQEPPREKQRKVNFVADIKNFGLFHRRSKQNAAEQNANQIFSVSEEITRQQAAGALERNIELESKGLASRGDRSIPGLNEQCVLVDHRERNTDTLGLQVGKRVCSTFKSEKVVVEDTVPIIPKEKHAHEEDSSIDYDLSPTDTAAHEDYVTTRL
# [6] = target: Short transient receptor potential channel 4 (Mus musculus) (UniProt Q9QUQ5); test: blockers of DAMGO-evoked TRPC4 calcium flux – cell-based, second round, Fluo4, HEK293 TRPC4beta/mu-opioid, 1 µM, confirmation (AID 2637;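 active = calcium signal ratio cut to more than 3 SD under the fully stimulated control mean yet still positive, in both repeats and the primary screen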); settings: at 1 µM; hits give high values
# [7] = target: Short transient receptor potential channel 4 (Mus musculus) (UniProt Q9QUQ5); test: calcium entry via TRPC4 opening agents – cell-based, HEK293 TRPC4/mu-opioid, Fluo-4 calcium, dose response (AID 434937;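 active = primary screen activator hit with a dose response curve and TRPC4 channel activation at any tested dose; inactive = no activation, no dose response, or not a primary hit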)
# [8] = target: Short transient receptor potential channel 4 (Mus musculus) (UniProt Q9QUQ5); test: potentiation of DAMGO-evoked TRPC4 calcium signal – cell-based, HEK293 TRPC4/mu-opioid, Fluo-4 calcium, EC20 DAMGO, dose response (AID 434941;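 active = earlier screen potentiator hit that boosts the TRPC4 ion channel at some dose, with a dose response; inactive = no potentiation, no dose response, or not a prior hit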;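 note: calcium entry triggered by an EC20 dose of DAMGO at the co-expressed mu-opioid receptor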)
# [9] = target: Short transient receptor potential channel 4 (Mus musculus) (UniProt Q9QUQ5); test: block of DAMGO-driven TRPC4 calcium entry – cell-based, HEK293 TRPC4/mu-opioid, Fluo-4 calcium, dose response (AID 434942;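 active = primary screen inhibitor hit that blocks the TRPC4 channel at some tested dose, yielding a dose curve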)
# [10] = target: Short transient receptor potential channel 6 (Mus musculus) (UniProt Q61143); test: TRPC6 blockade by TRPC4 inhibitor hits – cell-based, HEK293, membrane potential dye, duplicate, selectivity assay for TRPC4 inhibitor project, confirmation (AID 434948;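 active = active in primary screen and both duplicates, each dropping signal beyond three positive-control SD with fluorescence still positive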); settings: HEK293 TRPC6, membrane potential dye fluorescence, at 10 µM, stimulated with maximal-effect acetylcholine; hits give high values
# Sequence of Short transient receptor potential channel 6 (Mus musculus) (Q61143 whole entry, looked up): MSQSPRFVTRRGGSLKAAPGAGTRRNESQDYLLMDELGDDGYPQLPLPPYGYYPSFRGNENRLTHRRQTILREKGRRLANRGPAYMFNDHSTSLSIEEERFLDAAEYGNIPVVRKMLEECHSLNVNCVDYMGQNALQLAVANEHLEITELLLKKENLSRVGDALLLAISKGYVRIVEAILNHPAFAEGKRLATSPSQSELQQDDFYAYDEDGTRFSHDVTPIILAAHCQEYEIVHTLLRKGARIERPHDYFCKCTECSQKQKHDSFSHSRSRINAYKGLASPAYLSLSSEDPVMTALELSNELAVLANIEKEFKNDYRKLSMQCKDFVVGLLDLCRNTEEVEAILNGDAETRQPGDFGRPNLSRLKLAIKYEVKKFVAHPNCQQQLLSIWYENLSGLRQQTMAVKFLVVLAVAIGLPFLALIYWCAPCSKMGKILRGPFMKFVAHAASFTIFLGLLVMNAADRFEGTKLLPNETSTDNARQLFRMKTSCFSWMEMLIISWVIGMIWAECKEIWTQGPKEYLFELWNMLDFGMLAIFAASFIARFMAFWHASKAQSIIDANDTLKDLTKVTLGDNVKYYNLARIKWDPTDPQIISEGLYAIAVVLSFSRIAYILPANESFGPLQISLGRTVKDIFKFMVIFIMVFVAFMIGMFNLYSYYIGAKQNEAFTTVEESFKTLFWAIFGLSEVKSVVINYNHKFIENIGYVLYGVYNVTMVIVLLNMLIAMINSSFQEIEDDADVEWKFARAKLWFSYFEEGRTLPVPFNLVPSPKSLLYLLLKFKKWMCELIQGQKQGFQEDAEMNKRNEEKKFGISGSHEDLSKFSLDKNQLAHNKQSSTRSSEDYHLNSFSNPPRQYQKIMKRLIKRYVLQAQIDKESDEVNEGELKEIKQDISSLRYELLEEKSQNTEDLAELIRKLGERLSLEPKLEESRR
# [11] = target: Short transient receptor potential channel 6 (Mus musculus) (UniProt Q61143); test: TRPC6 opening by TRPC4 activator hits – cell-based, HEK293, membrane potential dye, duplicate, selectivity assay for TRPC4 activator project, confirmation (AID 434950;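 active = membrane potential signal rise above negative control mean plus 3 SD in both duplicates, also active in the earlier TRPC4 screen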); settings: HEK293 TRPC6, membrane potential fluorescence, at 10 µM; activation: hits give high values; outcome: activation
# [12] = target: Short transient receptor potential channel 6 (Mus musculus) (UniProt Q61143); test: positive modulators of mouse TRPC6 channel – HEK293 cells, membrane potential dye, duplicate, selectivity assay for TRPC4 potentiator project, confirmation (AID 434952;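 active = compound raising the membrane signal above positive-control mean plus 3 SD in both repeats, and a primary screen hit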); settings: HEK293 TRPC6, membrane potential dye fluorescence, at 10 µM, maximal acetylcholine added after compound; hits give high values
# [13] = target: Short transient receptor potential channel 4 (Mus musculus) (UniProt Q9QUQ5); test: calcium flux activators in TRPC4/5HT1a cells, counter-screen for TRPC4 activator project, cell-based, second counter screen, HEK293 TRPC4/5HT1a, Fluo-4 (AID 434977;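 active = calcium signal rise above buffer-control mean plus 5 SD in both duplicates, and also a hit in the primary screen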); settings: Fluo-4 calcium flux, at 10 µM; hits give high values
# [14] = serotonin-gated TRPC4 signal block – cell-based, second counter screen, HEK293 TRPC4/5HT1a, Fluo-4, counter-screen for TRPC4 inhibitor project, confirmation (AID 434978;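 active = primary screen active whose calcium signal fell more than 3 SD beyond the full-serotonin control mean in both duplicate plates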;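 note: serotonin given first at submaximal then at maximal dose after compound preincubation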); settings: Fluo-4 calcium flux, at 10 µM, serotonin added to trigger calcium flux; hits give high values
# [15] = tested on: TRPC4 (mouse), co-expressed with 5HT1a in HEK293; test: enhancement of serotonin-evoked TRPC4 response – cell-based, second counter screen, HEK293 TRPC4/5HT1a, Fluo-4, counter-screen for TRPC4 potentiator project, confirmation (AID 434979;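 active = signal rise over 3 SD above mean of control wells given weak agonist, in both repeats and first screen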); settings: Fluo-4 calcium flux, at 10 µM, serotonin added at its EC20 dose; hits give high values
# [16] = nonspecific calcium rise without TRPC4 – cell-based, HEK293 mu-opioid receptor line, counter-screen for TRPC4 activator project, confirmation (AID 449723;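 active = hit in primary screen, with calcium signal over 5 SD above buffer well mean in both duplicates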;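 note: counter screen cells carry the mu-opioid receptor alone and lack TRPC4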); settings: HEK293 mu-opioid cells, Fluo-4 calcium fluorescence, at 10 µM; hits give high values
# [17] = nonspecific potentiation of DAMGO calcium response – cell-based, HEK293 mu-opioid receptor line, counter-screen for TRPC4 allosteric potentiator project, confirmation (AID 449724;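 active = calcium signal rise more than 3 SD above the low-dose agonist control mean, in both duplicate plates and the primary screen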); settings: HEK293 mu-opioid receptor cells, Fluo-4 calcium flux, at 10 µM, compound added before EC20 DAMGO stimulus; hits give high values
Structure (SMILES),outcome [1],outcome [2],outcome [3],potentiation [4],outcome [5],outcome [6],outcome [7],outcome [8],outcome [9],outcome [10],outcome [11],outcome [12],outcome [13],outcome [14],potentiation [15],outcome [16],outcome [17],outcome [4],outcome [15],potentiation [3]
CCCn1c(SCC(=O)N2c3ccccc3Sc3ccccc32)nc2c1c(=O)n(C)c(=O)n2C,inactive,inactive,inactive,18% (active),inactive,inactive,inactive,inactive,inactive,inactive,inactive,inactive,inactive,inactive,45.1% (active),inactive,inactive,–,–,–
O=C(c1ccc([N+](=O)[O-])s1)N1CCCc2ccccc21,inactive,inactive,inactive,–,inactive,inactive,inactive,inactive,inactive,inactive,inactive,inactive,inactive,inactive,–,inactive,inactive,inactive,inactive,–
CN(C)C(CNc1ccc(C(N)=O)cc1[N+](=O)[O-])c1ccccc1 (stereo not drawn),inactive,inactive,inactive,–,inactive,inactive,inactive,inactive,inactive,inactive,inactive,inactive,inactive,inactive,–,inactive,inactive,inactive,inactive,–
Cc1ccc(/C=N/NC(=S)NC2CCCCC2)o1,inactive,inactive,inactive,66% (active),inactive,inactive,inactive,inactive,inactive,inactive,inactive,inactive,inactive,inactive,85.1% (active),inactive,inactive,–,–,–
O=c1[nH]ncc(N2CCN(Cc3ccccc3)CC2)c1Cl,inactive,inactive,inactive,–,inactive,inactive,inactive,inactive,inactive,inactive,inactive,inactive,inactive,inactive,–,inactive,inactive,inactive,inactive,–
CCN1CCN(c2ccc(S(=O)(=O)N3CCCCC3)cc2NC(=O)c2cccc(OC(F)F)c2)CC1,inactive,inactive,–,18% (active),inactive,inactive,inactive,inactive,inactive,inactive,inactive,inactive,inactive,inactive,15.6% (active),inactive,inactive,–,–,7% (active)
CC1(C)CN=c2s/c(=C\c3ccc(Cl)cc3)c(=O)n2C1,inactive,inactive,inactive,–,inactive,inactive,inactive,inactive,inactive,inactive,inactive,inactive,inactive,inactive,25.3% (active),inactive,inactive,inactive,–,–
CCOC(=O)CC(NC(=O)c1cc2cc(Cl)cc(Cl)c2oc1=O)c1cccc([N+](=O)[O-])c1 (stereo not drawn),inactive,inactive,inactive,35% (active),inactive,inactive,inactive,inactive,inactive,inactive,inactive,inactive,inactive,inactive,–,inactive,inactive,–,inactive,–
c1ccc(C(c2nnnn2C2CCCC2)N2CCN(c3ccccc3)CC2)cc1 (stereo not drawn),inactive,inactive,inactive,–,inactive,inactive,inactive,inactive,inactive,inactive,inactive,inactive,inactive,inactive,–,inactive,inactive,inactive,inactive,–
COc1ccc(C2CC(=O)c3cnc(N4CCN(Cc5ccccc5)CC4)nc3C2)cc1 (stereo not drawn),inactive,inactive,inactive,–,inactive,inactive,inactive,inactive,inactive,inactive,inactive,inactive,inactive,inactive,14.7% (active),inactive,inactive,inactive,–,–
COc1ccc(C(=O)N2CCN(c3c(C)cccc3C)CC2)cc1OC,inactive,inactive,inactive,–,inactive,inactive,inactive,inactive,inactive,inactive,inactive,inactive,inactive,inactive,15% (active),inactive,inactive,inactive,–,–
CCOC(=O)c1c(NC(=O)COC(=O)CCOc2ccc(OCC)cc2)sc(C(=O)N(C)C)c1C,inactive,inactive,–,32% (active),inactive,inactive,inactive,inactive,inactive,inactive,inactive,inactive,inactive,inactive,81.1% (active),inactive,inactive,–,–,22% (active)
N#Cc1ccc(-c2ccccc2)nc1SCCN1CCOCC1,inactive,inactive,inactive,–,inactive,inactive,inactive,inactive,inactive,inactive,inactive,inactive,inactive,inactive,17.3% (active),inactive,inactive,inactive,–,–
CCOc1cc(/C=C2\CN(CC)C/C(=C\c3ccc(O)c(OCC)c3)C2=O)ccc1O,inactive,inactive,inactive,–,inactive,inactive,inactive,inactive,inactive,inactive,inactive,inactive,inactive,inactive,–,inactive,inactive,inactive,inactive,–
